Measurements: the supplement of paper PMC6555819

How the values were obtained:
Test in all cases: PBM binding z-score (relative to random genomic background probes); higher = stronger binding; sequences stand for … in GC…GCGATTGACAGCGTAGAATGAAGG
[1] = tested on: PPARg:RXRa DBDmut IVT, anti-RXR (DBD mutation: RXRa K156A/R161A, NR concentration 270 nM, RXRa partner concentration 90 nM)
Outline: (§1)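 For binding z-scores, the reference was random background probes on custom Agilent 4×180K protein-binding microarrays. These arrays were incubated 1 h with ligand-free nuclear receptor dimers in PBS pH 7.4, 2% milk, 0.02% Triton X-100, 1 mM DTT, 0.2 mg/mL BSA and 0.4 mg/ml salmon testes DNA. Fluorescence was scanned after antibody detection of each partner (one per run) and regression-normalized.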

[2] = tested on: PPARg:RXRa IVT, anti-PPARg (NR concentration 270 nM, RXRa partner concentration 90 nM)
Outline: as §1

[3] = tested on: PPARg DBDmut:RXRa IVT, anti-PPARg (DBD mutation: PPARg1 K132A/R137A, NR concentration 270 nM, RXRa partner concentration 90 nM)
Outline: as §1

[4] = tested on: PPARg DBDmut IVT, anti-PPARg (DBD mutation: PPARg1 K132A/R137A, NR concentration 270 nM)
Outline: as §1

[5] = tested on: PPARg homodimer (NR concentration 180 nM)
Outline: as §1

[6] = tested on: PXR:RXRa (NR concentration 270 nM, RXRa partner concentration 90 nM)
Outline: as §1

[7] = tested on: PXR homodimer (NR concentration 270 nM)
Outline: as §1

[8] = tested on: RARa:RXR (NR concentration 270 nM, RXRa partner concentration 90 nM)
Outline: as §1

[9] = tested on: RARa homodimer (NR concentration 270 nM)
Outline: as §1

[10] = tested on: RARb homodimer (NR concentration 270 nM)
Outline: as §1

[11] = tested on: RARg:RXRa (NR concentration 270 nM, RXRa partner concentration 90 nM)
Outline: as §1

[12] = tested on: RARg homodimer (NR concentration 270 nM)
Outline: as §1

[13] = tested on: RXRa DBDmut IVT, anti-RXR (DBD mutation: RXRa K156A/R161A, NR concentration 90 nM)
Outline: as §1

[14] = tested on: RXRa homodimer (NR concentration 180 nM)
Outline: as §1

[15] = tested on: THRa:RXRa (NR concentration 90 nM, RXRa partner concentration 90 nM)
Outline: as §1

[16] = tested on: THRa homodimer (NR concentration 90 nM)
Outline: as §1

[17] = tested on: VDR homodimer (NR concentration 270 nM)
Outline: as §1

[18] = tested on: RARb:RXRa (NR concentration 270 nM, RXRa partner concentration 90 nM)
Outline: as §1

[19] = tested on: VDR:RXRa (NR concentration 270 nM, RXRa partner concentration 90 nM)
Outline: as §1

Row | Sequence | PBM binding z-score [1] | PBM binding z-score [2] | PBM binding z-score [3] | PBM binding z-score [4] | PBM binding z-score [5] | PBM binding z-score [6] | PBM binding z-score [7] | PBM binding z-score [8] | PBM binding z-score [9] | PBM binding z-score [10] | PBM binding z-score [11] | PBM binding z-score [12] | PBM binding z-score [13] | PBM binding z-score [14] | PBM binding z-score [15] | PBM binding z-score [16] | PBM binding z-score [17] | PBM binding z-score [18] | PBM binding z-score [19]
1 | TAGCCTAGGCCATGGGCCAGTATACCACGCGAAC | -0.977 | -0.175 | -0.116 | -1.11 | -1.27 | -0.806 | -1.11 | -0.86 | -1.48 | -0.0202 | -0.148 | 0.285 | -1.69 | -0.256 | -0.253 | -0.645 | -0.837 |  | 
2 | CAAACTAGGTCACAGAGGTCAACGTCCGTGCGTA | 8.84 | 9.29 | 4.63 | 5.15 | 4.43 | 6.82 | 8.28 | 7.23 | 2.74 | 5.75 | 7.28 | 8.09 | 3.2 | 7.63 | 4.9 | 3.25 | 5.58 |  | 
3 | CGTCAAAGTTCAAGTTAACGTAACAGAAAGCAGC | 0.502 | 2.16 | 0.474 | 0.736 | 3.88 | 4.92 | 4.14 | 3.96 | 2.01 | 4.24 | 5.84 | 6.77 | 4.89 | 5.38 | 2.3 | -0.142 | 4.05 |  | 
4 | TTTCCAAGGTGAAAGGTCGTTGATGCACGCCTTG | 2.51 | 4.72 | 0.923 | 0.85 | 1.64 | 4.23 | 0.161 | 5.56 | -0.0268 | 2.58 | 4.16 | 1.99 | 0.408 | 5.33 | 3.76 | 1.38 | 1.38 |  | 
5 | CCTACTGGGCGAAGGTCATTGATCAGTCAAAGCA | 0.342 | 2.33 | -1.21 | -0.935 | 2.36 | 3.04 | 0.36 | 3.75 | -0.327 | 3.08 | 3.7 | 2.52 | 0.409 | 2.97 | 2.2 | -0.298 | 1.33 |  | 
6 | CGTCAAAGTTCTAGGTAACGTAACAGAAAGCAGC | 1.41 | 1.83 | 0.454 | 0.457 | 0.283 | -0.00995 | -0.093 | 0.103 | 0.866 | -0.287 | 0.0968 | 0.323 | 0.31 | 0.135 | 0.719 | 0.349 | -0.0157 |  | 
7 | TAGCCTAGGTCAGATCGGGCGAGTATACGCTATA | 0.488 | 1.31 | -0.335 | -0.507 | 0.138 | 0.314 | -0.678 | 0.971 | -1.26 | 2.27 | 2.7 | 3.68 | -0.51 | 1.44 | 3.15 | -0.0987 | -0.405 |  | 
8 | CCTACTGGGCCAAGGTCATTGCTCAGTCAAAGCA | 3.53 | 4.65 | 0.15 | -1.36 | 1.17 | 3.36 | 0.887 | 3.01 | -0.436 | 3.23 | 3.53 | 2.97 | 1.25 | 2.85 | 3.42 | 2.02 | 3.2 |  | 
9 | CGAACTAGGACATCCAGGACAGTGAATACATTGA | 5.1 | 4.07 | 0.493 | 0.652 | 0.302 | -0.363 | 0.206 | 0.00684 | 0.136 | 0.243 | 0.252 | 0.695 | 0.592 | 0.0939 | 1.78 | 1.4 | 0.467 |  | 
10 | TCTGCTAGGTCAGTTGGGCAGCTAACGAGCTGCC | 2.07 | 2.7 | -0.163 | -0.28 | 0.0544 | -0.242 | -1.29 | 0.253 | -1.12 | 1.91 | 2.37 | 3.42 | 0.193 | 0.493 | 1.12 | -0.349 | -0.821 |  | 
11 | GCTGCAAGGTCAACTGATGGTCAGCTAAAGCTCG | 3.15 | 3.5 | 0.338 | -0.136 | 2.93 | 4.58 | 0.331 | 5.36 | 0.743 | 4.71 | 7.17 | 7.04 | 3.75 | 5.7 | 4.18 | 2.31 | 2.53 |  | 
12 | CGAACTAGCTCAAGGACAGTGAATCTCCGCACGC | 0.26 | -0.559 | -0.68 | -0.183 | -0.00792 | -0.255 | -0.354 | -0.192 | -0.143 | 0.214 | -0.134 | -0.141 | 0.392 | -0.227 | 1.42 | 1.48 | 0.226 |  | 
13 | CGTCAAAGTTCAAGGTTACGTAACAGAAAGCAGC | 0.998 | 2.75 | 1.55 | 1.22 | 2.53 | 4.66 | 2.48 | 4.11 | 1.38 | 4.45 | 5.57 | 6.33 | 4.73 | 4.85 | 3.43 | 1.33 | 3.55 |  | 
14 | ACTAGCAGGCCAAGAGTCACTCAAGATTAGTCCG | 0.813 | 0.847 | -0.175 | -0.385 | 0.631 | -0.105 | -0.185 | 0.354 | -0.112 | 0.0309 | 0.304 | 0.413 | -0.426 | 0.599 | 0.162 | -0.533 | -0.0236 |  | 
15 | CGTCCAAGGTCAAAGGTCAGCGAAGAGATGACGG | 4.17 | 6.07 | 0.648 | 0.832 | 4.17 | 7.19 | 1.93 | 8.63 | 2.3 | 5.39 | 8.99 | 8.41 | 3.72 | 10.4 | 5.06 | 2.63 | 3.77 |  | 
16 | CGTGCAAGGTCAGAGAGGTCAGTGAATGCCGAGT | 2.79 | 3.68 | 0.231 | -0.338 | 2.85 | 6.05 | 11.2 | 5.42 | 0.698 | 5.37 | 6.33 | 7.25 | 3.07 | 5.82 | 4.31 | 2.54 | 5.99 |  | 
17 | AATACAGGATCACTAGGCCAGAGTAGGTACGAAT | 0.409 | 1.29 | 1.21 | 0.197 | 0.314 | -0.236 | 0.366 | -0.456 | 0.395 | 0.388 | 0.343 | 0.495 | -0.317 | 0.367 | -0.0476 | -0.262 | 0.0243 |  | 
18 | CGAACTAAGTCATCCAGGACAGTGAATACATTGA | 1.12 | 0.862 | 0.763 | 1.05 | 0.291 | -0.153 | -0.248 | 0.371 | 0.476 | 0.33 |  | 0.549 | 0.248 | 0.264 | 1.55 | 1.1 | 0.0279 |  | 
19 | TCTTGTAGATCAAAGGTTAAGACAGCCGAAGCCT | 2.1 | 3.94 | 1.03 | 0.9 | 1.28 | 2.12 | -0.0752 |  | 0.276 | 1.45 | 1.94 | 1.05 | 0.925 | 3.08 | 1.24 | -0.0838 | 0.141 | 1.91 | 
20 | AGTCAAAGGTCAGGACGAGGTAACGTAAAGCACG | 3.25 | 5.65 | 0.687 | 0.49 | 4.08 | 4.9 | 0.639 | 5.78 | 2.25 | 4.82 |  | 7.93 | 1.32 | 7.47 |  | 2.11 | 0.891 |  | 
21 | CGAACTAAGTCATTGACAGGACAGTGAATAGTAA | 0.976 | 0.473 | -0.569 | 0.367 | -0.739 | -0.093 | -0.313 | 0.0796 | 0.472 | -0.122 |  | 0.434 | 0.322 | -0.0903 | 0.19 | -0.56 | -0.385 |  | 
22 | CGTCCAAGGTCAAGGTCACTGAAAGAGACTCGAA | 3.94 | 5.37 | 1.81 | 0.436 | 3.85 | 5.68 | 1.6 | 6.16 | 1.64 | 5.6 |  | 8.3 | 3.73 |  |  | 4.35 | 4.03 |  | 
23 | CCTTACGGGTCAAGGTAATAGCACGGGTGGTACG | 1.83 | 3.41 | 0.176 | -0.496 | 1.93 | 2.54 | 0.213 |  | 0.734 | 2.82 | 4.6 | 4.42 | 0.648 | 4.79 | 2.66 | 0.382 | 0.423 | 4.1 | 
24 | CAAACTAGGTCAAAGGTCAAAGTTGAGCCAACCA | 8.56 | 9.49 | 2.5 | 3.77 | 3.75 | 7.31 | 1.83 |  | 2.12 | 5.46 | 9.07 | 7.7 | 3.35 | 10.5 | 4.95 | 1.92 | 3.15 | 5.96 | 
25 | CAGACTAGGTCAAAGGTCAAAGTCGAGCCAACCA | 7.65 | 8.8 | 3.31 | 3.18 | 5.71 | 7.16 | 1.95 |  | 2.03 | 5.25 | 8.9 | 7.48 | 3.08 | 10.3 | 4.68 | 1.38 | 3.17 | 5.64 | 6.58
26 | AGTCAAAGGTCACTAGGTAACGTAAGATTCAGCT | 5.65 | 7.5 | 1.54 | 0.924 | 4.05 | 4.94 | 1.04 | 5.94 | 2.79 | 5.03 |  | 8.53 | 2.94 |  | 3.99 | 0.996 | 2.14 |  | 
27 | CTCGAAAGGTCAGTTGAGGTGAGTATACGGATAA | 2.81 | 3.53 | 0.544 | 1.62 | 5.81 | 5.79 | 0.639 | 5.08 | 3.41 | 4.91 | 6.7 | 7.89 | 2.56 | 5.93 |  | 1.63 | 1.63 |  | 
28 | CGTCCAAGGTCAATGTTAGGTCAGTGAAAGCATT | 2.85 | 3.43 | -0.0958 | -0.256 | 3.57 | 4.77 | 1.6 | 5.78 | 1.18 | 5.33 | 7.45 | 6.89 | 3.6 | 5.27 |  | 3.81 | 2.78 |  | 
